PubChem BioAssay (EPA / NIEHS)
Results filed as inconclusive are left out. Some compounds were tested as several samples or in several runs, with calls that do not always agree. The source made the active and inactive calls. How the source made its calls, unless noted: active means hit-call score of the fitted dose curve at least 0.9, where 1 is the maximum; inactive means score below 0.9.

What was measured:
[1] = BSK_3C_VCAM1: BioMAP Diversity Plus: 3C Assay for Vascular cell adhesion molecule 1 (VCAM1) Biomarker Activity (AID 2282999); details: BioMAP 3C HUVEC, VCAM1 ELISA, cytokine-stimulated; actives raise or lower the signal
Summary of the method: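 Vascular primary endothelium (human umbilical vein) was exposed to chemicals and assayed 24 h later. VCAM-1 levels came from ELISA, with DMSO serving as baseline for bidirectional fitting.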

[2] = BSK_4H_Eotaxin3: BioMAP Diversity Plus: 4H Assay for Eotaxin 3 Biomarker Activity (AID 2283000); details: primary human endothelial cells (HUVEC); actives raise or lower the signal
Summary of the method: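 Human umbilical vein endothelial cells (BSK_4H system) dosed with test chemical; Eotaxin-3 (CCL26) measured by ELISA 24 h after dosing. Bidirectional curve fitting relative to DMSO negative control as baseline.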

[3] = biological target: human Peroxisome Proliferator-activated Receptor alpha (PPARa), PPARA (gene 5465) (UniProt Q07869); experiment: ATG_PPARa_TRANS: Attagene TRANS-FACTORIAL HepG2 Assay for human Peroxisome Proliferator-activated Receptor alpha (PPARa) (AID 2283001; active means hit-call score of the fitted dose curve at least 0.9, where 1 is the maximum;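 on AC50: potency for gain of reporter signal over DMSO so agonist or activator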)
Summary of the method: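 Exposure: 24 h, transiently transfected HepG2 cells. Endpoint: GAL4-UAS reporter mRNA, RT-PCR with capillary electrophoresis fluorescence. Baseline: DMSO; increases fitted.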

[4] = biological target: human Peroxisome Proliferator-activated Receptor delta (PPARd), PPARD (gene 5467) (UniProt Q03181); experiment: ATG_PPARd_TRANS: Attagene TRANS-FACTORIAL HepG2 Assay for human Peroxisome Proliferator-activated Receptor delta (PPARd) (AID 2283002; active means hit-call score of the fitted dose curve at least 0.9, where 1 is the maximum)
Summary of the method: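 Multiplexed trans-activation format: HepG2 liver cells expressing exogenous NR-Gal4 chimeras and GAL4-UAS reporters were exposed for 24 h. Reporter mRNA was detected by RT-PCR with capillary electrophoresis fluorescence; activity fitted as gain of signal relative to DMSO.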

[5] = read-out: Intercellular Adhesion Molecule 1 (ICAM1), ICAM1 (gene 3383); experiment: BSK_3C_ICAM1: BioMAP Diversity Plus: 3C Assay for Intercellular Adhesion Molecule 1 (ICAM1) Biomarker Activity (AID 2283003); details: primary human endothelial cells (HUVEC); actives raise or lower the signal
Summary of the method: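 ELISA read-out of ICAM-1; HUVEC (primary human), 3C system, 24 h post-dosing; bidirectional fit vs DMSO baseline.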

[6] = BSK_3C_Proliferation: Cell Proliferation Assessment in the BioMAP Diversity Plus: 3C Assay (AID 2283006); details: primary human endothelial cells (HUVEC);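 on AC50: potency may reflect either rise or fall in cell number versus DMSO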
Summary of the method: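 HUVEC, sub-confluent; 48 h chemical exposure; 10% TCA fix, 0.1% SRB stain, A560 total protein. Gain or loss of signal fitted both directions vs DMSO control.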

[7] = biological target: Peroxisome proliferator-activated receptor gamma (Homo sapiens) (UniProt P37231); experiment: ATG_PPARg_TRANS: Attagene TRANS-FACTORIAL HepG2 Assay for human Peroxisome Proliferator-activated Receptor-gamma (PPARg) (AID 2283007; active means hit-call score of the fitted dose curve at least 0.9, where 1 is the maximum)
Summary of the method: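 Transient transfection of HepG2 with GAL4-UAS-driven reporter units; chemical dosing 24 h; total RNA → oligo(dT) RT → PCR with reporter primers → 6-FAM primer extension → HpaI digest 2 h 37 C → capillary electrophoresis. Positive direction vs DMSO.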

[8] = biological target: Nuclear receptor subfamily 1 group I member 2 (Homo sapiens) (UniProt O75469); experiment: ATG_PXR_TRANS: Attagene TRANS-FACTORIAL HepG2 Assay for human Pregnane X Receptor (PXR) (AID 2283008; active means hit-call score of the fitted dose curve at least 0.9, where 1 is the maximum)
Summary of the method: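 Trans-factorial format: exogenous NR-Gal4 fusion activity, not endogenous factor, in transfected human HepG2 liver cells. After 24 h dosing, RNA isolated, reverse-transcribed, amplified and resolved by capillary electrophoresis; induction scored versus DMSO.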

[9] = biological target: human Retinoic Acid Receptor gamma (RARg), RARG (gene 5916) (UniProt P13631); experiment: ATG_RARg_TRANS: Attagene TRANS-FACTORIAL HepG2 Assay for human Retinoic Acid Receptor gamma (RARg) (AID 2283009; active means hit-call score of the fitted dose curve at least 0.9, where 1 is the maximum)
Summary of the method: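 Readout: reporter transcript levels via RT-PCR, 6-FAM primer-extension labelling, HpaI digestion and capillary electrophoresis. Cells: HepG2 carrying transfected RARg-GAL4 chimera plus UAS reporter set. Dosing 24 h; DMSO negative control.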

[10] = biological target: Retinoic acid receptor RXR-alpha (Homo sapiens) (UniProt P19793); experiment: ATG_RXRa_TRANS: Attagene TRANS-FACTORIAL HepG2 Assay for human Retinoid X Receptor alpha (RXRa) (AID 2283012; active means hit-call score of the fitted dose curve at least 0.9, where 1 is the maximum)
Summary of the method: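 Read-out: fluorescent reporter-transcript fragments quantified by capillary electrophoresis after RT-PCR. Transiently transfected HepG2 cells carrying GAL4-UAS reporters and NR-GAL4 chimeras were exposed to chemical for 24 h; activity scored as increase over DMSO.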

[11] = biological target: human Retinoid X Receptor beta (RXRb), RXRB (gene 6257) (UniProt P28702); experiment: ATG_RXRb_TRANS: Attagene TRANS-FACTORIAL HepG2 Assay for human Retinoid X Receptor beta (RXRb) (AID 2283013; active means hit-call score of the fitted dose curve at least 0.9, where 1 is the maximum)
Summary of the method: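 Read-out: reporter mRNA induction via RT-PCR plus capillary electrophoresis fluorescence, analysed as signal increase relative to DMSO. Cells were human HepG2, transiently transfected with GAL4-UAS reporter constructs and chimeric receptor-Gal4 fusions, dosed for 24 h.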

[12] = biological target: human Thyroid Receptor alpha (THRa1), THRA (gene 7067) (UniProt P10827); experiment: ATG_THRa1_TRANS: Attagene TRANS-FACTORIAL HepG2 Assay for human Thyroid Receptor alpha (THRa1) (AID 2283014; active means hit-call score of the fitted dose curve at least 0.9, where 1 is the maximum)
Summary of the method: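 Transcripts from GAL4-UAS-driven reporters, measured after 24 h compound exposure by RT-PCR plus capillary electrophoresis of 6-FAM-labeled fragments, were fitted for gain of signal relative to DMSO. Cells: transiently transfected HepG2 expressing NR-Gal4 chimeras.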

[13] = read-out: E-selectin (Homo sapiens) (UniProt P16581); experiment: BSK_3C_Eselectin: BioMAP Diversity Plus: 3C Assay for Eselectin Biomarker Activity (AID 2283015); details: primary human endothelial cells (HUVEC); actives raise or lower the signal
Summary of the method: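 E-selectin ELISA readout, fitted bidirectionally relative to DMSO, taken 24 h post-dosing in HUVEC cultures of the 3C system. Overt cytotoxicity tracked with sulforhodamine B staining of parallel wells.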

[14] = read-out: Interleukin-1 alpha (IL1a), IL1A (gene 3552); experiment: BSK_BE3C_IL1a: BioMAP Diversity Plus: BE3C Assay for Interleukin-1 alpha (IL1a) Biomarker Activity (AID 2283016); details: primary human bronchial epithelial cells; actives raise or lower the signal
Summary of the method: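 ELISA read-out of IL-1a from human lung bronchial epithelial primary cells, 24 h post-dose. Gain or loss of signal fitted relative to DMSO negative control.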

[15] = read-out: Monocyte Chemoattractant Protein-1 (MCP1), CCL2 (gene 6347); experiment: BSK_3C_MCP1: BioMAP Diversity Plus: 3C Assay for Monocyte Chemoattractant Protein-1 (MCP1) Biomarker Activity (AID 2283017); details: primary human endothelial cells (HUVEC); actives raise or lower the signal
Summary of the method: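 MCP-1 was measured by ELISA 24 h after dosing in primary HUVEC 3C cultures and fitted in both directions relative to DMSO; cytotoxicity was checked by SRB total-protein staining in parallel wells.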

[16] = read-out: Monocyte Chemoattractant Protein-1 (MCP1), CCL2 (gene 6347); experiment: BSK_4H_MCP1: BioMAP Diversity Plus: 4H Assay for Monocyte Chemoattractant Protein-1 (MCP1) Biomarker Activity (AID 2283018); details: primary human endothelial cells (HUVEC); actives raise or lower the signal
Summary of the method: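 HUVEC primary cells, 24 h post-dose, MCP-1 by ELISA. Gain or loss of signal fitted bidirectionally vs DMSO baseline. Cytotoxicity: SRB stain (0.1% after 10% TCA fixation), read 560 nm, parallel cultures.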

[17] = biological target: human Retinoic Acid Receptor beta (RARb), RARB (gene 5915) (UniProt P10826); experiment: ATG_RARb_TRANS: Attagene TRANS-FACTORIAL HepG2 Assay for human Retinoic Acid Receptor beta (AID 2283004; active means hit-call score of the fitted dose curve at least 0.9, where 1 is the maximum)
Summary of the method: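 Induction of reporter mRNA from a chimeric RARb-Gal4 construct was measured by RT-PCR, FAM labelling, HpaI digestion and capillary electrophoresis. Measurements followed 24 h compound treatment of transiently transfected human HepG2 liver cells, with DMSO as baseline.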

[18] = biological target: Retinoic acid receptor alpha (Homo sapiens) (UniProt P10276); experiment: ATG_RARa_TRANS: Attagene TRANS-FACTORIAL HepG2 Assay for human Retinoic Acid Receptor alpha (RARa) (AID 2283005; active means hit-call score of the fitted dose curve at least 0.9, where 1 is the maximum)
Summary of the method: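 HepG2 cells transiently transfected with multiple reporter units expressing chimeric RARα-GAL4 fusion, with GAL4-UAS-driven reporters. After 24 h compound exposure, reporter mRNA induction quantified by RT-PCR and capillary electrophoresis with fluorescent labeling; gain-of-signal fitted relative to DMSO control.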

[19] = biological target: human RAR-related Orphan Receptor gamma (RORg), RORC (gene 6097) (UniProt P51449); experiment: ATG_RORg_TRANS: Attagene TRANS-FACTORIAL HepG2 Assay for human RAR-related Orphan Receptor gamma (RORg) (AID 2283011; active means hit-call score of the fitted dose curve at least 0.9, where 1 is the maximum)
Summary of the method: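 Reporter transcripts from a transfected RORg-GAL4 chimera in HepG2 cells were quantified 24 h after dosing by RT-PCR, 6-FAM labelling, HpaI digestion and capillary electrophoresis; increases over DMSO baseline were fitted.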

[20] = biological target: human RAR-related Orphan Receptor beta (RORb), RORB (gene 6096) (UniProt Q92753); experiment: ATG_RORb_TRANS: Attagene TRANS-FACTORIAL HepG2 Assay for human RAR-related Orphan Receptor beta (RORb) (AID 2283010; active means hit-call score of the fitted dose curve at least 0.9, where 1 is the maximum)
Summary of the method: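 HepG2, transient MRTU transfection (GAL4-UAS reporters, exogenous NR-Gal4 chimeras); 24 h compound exposure; total RNA → RT-PCR → 6-FAM primer extension → HpaI digest → CE fluorescence. Positive direction vs DMSO baseline.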

Measured: AC50

Chain of Retinoic acid receptor alpha (Homo sapiens) (P10276 whole entry, looked up, the tested form may be a part): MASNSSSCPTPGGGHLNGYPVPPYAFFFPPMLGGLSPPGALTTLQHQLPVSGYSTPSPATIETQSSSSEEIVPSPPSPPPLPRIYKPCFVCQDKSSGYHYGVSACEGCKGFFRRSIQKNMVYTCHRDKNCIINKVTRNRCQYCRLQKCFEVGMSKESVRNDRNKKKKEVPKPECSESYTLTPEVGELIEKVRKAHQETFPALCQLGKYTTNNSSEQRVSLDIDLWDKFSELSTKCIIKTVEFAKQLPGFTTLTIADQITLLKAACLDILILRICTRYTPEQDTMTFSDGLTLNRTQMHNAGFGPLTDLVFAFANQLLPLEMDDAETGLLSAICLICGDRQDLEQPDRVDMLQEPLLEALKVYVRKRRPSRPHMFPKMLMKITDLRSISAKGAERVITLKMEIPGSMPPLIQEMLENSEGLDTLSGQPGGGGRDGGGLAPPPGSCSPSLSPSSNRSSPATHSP
Chain of human Retinoic Acid Receptor beta (RARb), RARB (gene 5915) (P10826 whole entry, looked up, the tested form may be a part): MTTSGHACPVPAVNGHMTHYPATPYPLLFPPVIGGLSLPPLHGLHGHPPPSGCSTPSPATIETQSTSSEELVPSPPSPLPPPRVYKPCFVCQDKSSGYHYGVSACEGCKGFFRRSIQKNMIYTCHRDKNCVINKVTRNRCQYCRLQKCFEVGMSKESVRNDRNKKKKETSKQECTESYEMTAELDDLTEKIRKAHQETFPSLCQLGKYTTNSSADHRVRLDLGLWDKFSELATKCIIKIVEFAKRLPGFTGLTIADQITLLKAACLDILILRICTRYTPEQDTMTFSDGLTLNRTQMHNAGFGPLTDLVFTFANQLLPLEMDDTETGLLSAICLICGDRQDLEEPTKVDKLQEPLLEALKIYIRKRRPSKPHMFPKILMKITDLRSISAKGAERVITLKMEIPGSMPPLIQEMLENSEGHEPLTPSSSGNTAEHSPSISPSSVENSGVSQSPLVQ
Chain of human Retinoid X Receptor beta (RXRb), RXRB (gene 6257) (P28702 whole entry, looked up, the tested form may be a part): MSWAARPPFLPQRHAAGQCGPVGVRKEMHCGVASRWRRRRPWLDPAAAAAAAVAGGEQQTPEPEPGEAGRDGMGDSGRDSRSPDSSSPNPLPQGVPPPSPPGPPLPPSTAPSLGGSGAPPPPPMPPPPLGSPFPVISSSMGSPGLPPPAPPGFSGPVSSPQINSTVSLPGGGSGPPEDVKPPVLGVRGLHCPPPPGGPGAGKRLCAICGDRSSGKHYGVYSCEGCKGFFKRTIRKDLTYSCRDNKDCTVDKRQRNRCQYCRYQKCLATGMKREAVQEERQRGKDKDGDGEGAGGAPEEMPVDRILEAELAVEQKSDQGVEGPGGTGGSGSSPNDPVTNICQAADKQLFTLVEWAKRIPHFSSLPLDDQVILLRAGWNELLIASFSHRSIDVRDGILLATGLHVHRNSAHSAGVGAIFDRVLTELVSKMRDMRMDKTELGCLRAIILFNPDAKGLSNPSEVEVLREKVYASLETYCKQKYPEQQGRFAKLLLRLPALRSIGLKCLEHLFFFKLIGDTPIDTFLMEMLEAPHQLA
Chain of human Peroxisome Proliferator-activated Receptor alpha (PPARa), PPARA (gene 5465) (Q07869 whole entry, looked up, the tested form may be a part): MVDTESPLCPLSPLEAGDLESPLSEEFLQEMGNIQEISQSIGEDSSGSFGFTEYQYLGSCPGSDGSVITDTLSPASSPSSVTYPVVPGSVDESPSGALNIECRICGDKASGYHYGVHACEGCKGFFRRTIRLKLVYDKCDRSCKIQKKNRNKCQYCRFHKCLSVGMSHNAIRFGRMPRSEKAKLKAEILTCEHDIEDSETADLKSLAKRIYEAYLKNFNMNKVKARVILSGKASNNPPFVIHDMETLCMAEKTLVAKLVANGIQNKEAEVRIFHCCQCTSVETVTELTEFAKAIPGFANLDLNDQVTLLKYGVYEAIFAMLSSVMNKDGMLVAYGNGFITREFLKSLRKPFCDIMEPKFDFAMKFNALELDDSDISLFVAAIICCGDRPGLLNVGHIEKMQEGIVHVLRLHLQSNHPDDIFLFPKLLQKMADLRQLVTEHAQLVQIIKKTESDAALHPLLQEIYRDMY
Chain of human RAR-related Orphan Receptor gamma (RORg), RORC (gene 6097) (P51449 whole entry, looked up, the tested form may be a part): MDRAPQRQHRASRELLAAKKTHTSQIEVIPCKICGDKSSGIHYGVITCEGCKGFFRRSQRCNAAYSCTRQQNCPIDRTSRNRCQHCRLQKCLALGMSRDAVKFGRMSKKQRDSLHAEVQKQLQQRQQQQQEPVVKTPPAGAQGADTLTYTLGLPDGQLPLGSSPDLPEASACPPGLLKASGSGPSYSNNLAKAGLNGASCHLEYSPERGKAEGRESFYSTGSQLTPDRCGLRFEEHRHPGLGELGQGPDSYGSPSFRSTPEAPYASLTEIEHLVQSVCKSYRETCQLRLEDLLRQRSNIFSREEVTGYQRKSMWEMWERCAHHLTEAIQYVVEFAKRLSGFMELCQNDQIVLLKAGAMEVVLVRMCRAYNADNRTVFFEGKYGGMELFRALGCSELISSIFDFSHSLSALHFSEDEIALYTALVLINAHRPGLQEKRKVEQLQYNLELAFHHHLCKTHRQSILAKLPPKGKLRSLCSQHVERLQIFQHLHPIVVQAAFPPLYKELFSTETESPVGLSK
Chain of Retinoic acid receptor RXR-alpha (Homo sapiens) (P19793 whole entry, looked up, the tested form may be a part): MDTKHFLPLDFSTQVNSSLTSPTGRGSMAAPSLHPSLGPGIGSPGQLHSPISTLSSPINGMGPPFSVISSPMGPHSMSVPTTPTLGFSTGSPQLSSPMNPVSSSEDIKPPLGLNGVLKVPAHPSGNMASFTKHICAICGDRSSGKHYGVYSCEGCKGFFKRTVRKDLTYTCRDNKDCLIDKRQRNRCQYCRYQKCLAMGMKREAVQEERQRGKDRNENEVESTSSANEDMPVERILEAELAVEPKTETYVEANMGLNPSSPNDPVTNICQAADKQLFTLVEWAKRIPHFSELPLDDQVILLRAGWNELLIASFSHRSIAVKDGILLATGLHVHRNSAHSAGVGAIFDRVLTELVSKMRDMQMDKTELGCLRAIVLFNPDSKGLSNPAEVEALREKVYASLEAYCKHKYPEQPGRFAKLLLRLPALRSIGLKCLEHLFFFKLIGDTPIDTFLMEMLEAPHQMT
Chain of Peroxisome proliferator-activated receptor gamma (Homo sapiens) (P37231 whole entry, looked up, the tested form may be a part): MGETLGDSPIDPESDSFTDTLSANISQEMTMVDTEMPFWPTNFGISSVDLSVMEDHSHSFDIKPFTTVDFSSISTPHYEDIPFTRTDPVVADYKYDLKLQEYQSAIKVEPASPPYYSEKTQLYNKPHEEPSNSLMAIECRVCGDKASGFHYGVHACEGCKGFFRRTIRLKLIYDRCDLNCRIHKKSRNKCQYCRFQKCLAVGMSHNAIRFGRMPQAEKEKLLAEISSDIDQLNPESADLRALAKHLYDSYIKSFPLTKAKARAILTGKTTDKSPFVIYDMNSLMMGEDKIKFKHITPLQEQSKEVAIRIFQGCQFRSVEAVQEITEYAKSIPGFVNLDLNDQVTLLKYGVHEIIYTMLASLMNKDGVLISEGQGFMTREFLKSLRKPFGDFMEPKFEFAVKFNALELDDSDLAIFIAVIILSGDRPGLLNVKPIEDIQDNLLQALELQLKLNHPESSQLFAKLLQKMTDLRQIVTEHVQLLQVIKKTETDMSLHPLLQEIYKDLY
Chain of human Retinoic Acid Receptor gamma (RARg), RARG (gene 5916) (P13631 whole entry, looked up, the tested form may be a part): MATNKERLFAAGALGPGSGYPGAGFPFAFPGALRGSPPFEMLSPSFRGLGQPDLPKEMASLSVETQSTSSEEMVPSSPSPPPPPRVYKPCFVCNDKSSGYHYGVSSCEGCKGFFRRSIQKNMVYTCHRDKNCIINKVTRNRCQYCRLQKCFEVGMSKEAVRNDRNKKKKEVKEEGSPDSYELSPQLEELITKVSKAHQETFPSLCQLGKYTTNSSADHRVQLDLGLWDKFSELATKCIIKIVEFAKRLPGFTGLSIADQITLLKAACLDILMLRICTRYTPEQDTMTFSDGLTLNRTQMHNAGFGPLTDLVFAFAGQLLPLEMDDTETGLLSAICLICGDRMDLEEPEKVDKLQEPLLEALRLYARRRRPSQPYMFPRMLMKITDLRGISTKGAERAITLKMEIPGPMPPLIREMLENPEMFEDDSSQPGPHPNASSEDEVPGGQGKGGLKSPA
Chain of E-selectin (Homo sapiens) (P16581 whole entry, looked up): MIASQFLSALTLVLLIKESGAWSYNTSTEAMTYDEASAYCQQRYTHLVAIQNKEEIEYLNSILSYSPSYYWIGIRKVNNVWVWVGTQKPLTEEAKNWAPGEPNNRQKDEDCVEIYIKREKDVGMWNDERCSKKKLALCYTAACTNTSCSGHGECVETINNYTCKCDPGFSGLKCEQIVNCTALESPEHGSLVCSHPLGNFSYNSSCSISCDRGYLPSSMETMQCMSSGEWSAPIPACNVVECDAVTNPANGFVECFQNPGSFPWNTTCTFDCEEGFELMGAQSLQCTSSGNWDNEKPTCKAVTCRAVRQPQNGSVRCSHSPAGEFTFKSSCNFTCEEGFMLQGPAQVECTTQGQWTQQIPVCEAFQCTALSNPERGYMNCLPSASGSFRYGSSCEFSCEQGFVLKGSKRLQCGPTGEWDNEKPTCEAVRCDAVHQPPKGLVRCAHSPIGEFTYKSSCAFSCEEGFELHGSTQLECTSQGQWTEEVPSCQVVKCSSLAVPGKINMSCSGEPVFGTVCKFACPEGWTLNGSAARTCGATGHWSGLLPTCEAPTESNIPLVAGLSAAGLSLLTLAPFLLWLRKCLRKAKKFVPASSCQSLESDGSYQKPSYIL
Chain of Nuclear receptor subfamily 1 group I member 2 (Homo sapiens) (O75469 whole entry, looked up, the tested form may be a part): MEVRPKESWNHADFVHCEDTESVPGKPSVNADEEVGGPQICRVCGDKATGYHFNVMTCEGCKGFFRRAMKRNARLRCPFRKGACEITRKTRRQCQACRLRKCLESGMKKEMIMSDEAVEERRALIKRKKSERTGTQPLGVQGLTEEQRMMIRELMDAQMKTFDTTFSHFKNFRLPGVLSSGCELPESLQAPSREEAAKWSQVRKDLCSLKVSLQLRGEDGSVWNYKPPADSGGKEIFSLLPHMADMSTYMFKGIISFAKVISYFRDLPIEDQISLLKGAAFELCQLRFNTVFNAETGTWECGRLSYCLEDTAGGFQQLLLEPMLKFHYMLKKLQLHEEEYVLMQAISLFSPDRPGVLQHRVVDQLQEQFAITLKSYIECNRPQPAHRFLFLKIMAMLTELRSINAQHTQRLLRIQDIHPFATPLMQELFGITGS

CCOP(=S)(OCC)SCS(=O)(=O)CC
active: [8] 5.73 µM
not listed: [17] | [18] | [19] | [20]
inactive: all other assays above

Cc1ccc2c(c1N)C(=O)c1ccccc1C2=O
active: [2] 9.4 µM | [8] 2.89 µM
not listed: [4] | [9] | [17] | [18] | [19] | [20]
inactive: all other assays above

NC(=O)C(F)(F)C(F)(F)F
not listed: [4] | [9] | [11] | [20]
inactive: all other assays above

O=C(O)C(F)(F)OC(F)(F)C(F)(F)OC(F)(F)C(=O)O
not listed: [7] | [9] | [10] | [12] | [17] | [18] | [19] | [20]
inactive: all other assays above

c1ccc(OP(Oc2ccccc2)Oc2ccccc2)cc1
not listed: [4] | [9] | [10] | [11] | [12] | [17] | [18] | [20]
inactive: all other assays above

O=C(O)C(F)(OC(F)(F)C(F)(F)C(F)(F)F)C(F)(F)F (stereo unspecified)
active: [2] 8.11 µM | [3] 16.9 µM | [6] 0.22 µM | [7] 102 µM | [15] 49.3 µM
inactive: [1] | [2] | [3] | [5] | [17] | [18] | [6] | [7] | [8] | [9] | [20] | [19] | [10] | [11] | [12] | [13] | [14] | [15] | [16]

N#Cc1cc([N+](=O)[O-])ccc1N
active: [2] 4.4 µM
not listed: [4] | [9] | [12] | [17] | [18] | [20]
inactive: all other assays above

CC(C)Nc1ccc(Nc2ccccc2)cc1
active: [1] 8.53 µM | [2] 8.74 µM | [5] 17.4 µM | [6] 1.82 µM | [7] 23.9 µM | [8] 2.71 µM | [13] 10.6 µM | [14] 6.48 µM | [15] 9.95 µM | [16] 6.18 µM
inactive: [3] | [17] | [18] | [9] | [19] | [10] | [11] | [12]
